A short description of test [1]: NCI Yeast Anticancer Drug Screen. Data for the rad50 strain (AID 155).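 Further: 0% = growth of vehicle-only cultures of the same strain.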 Particulars: S. cerevisiae rad50 strain growth inhibition; at 50.0 µM; stronger effect = higher value. The essentials: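 A DNA repair-deficient yeast mutant serves as the test organism; compound-induced growth inhibition is calculated against vehicle-treated cells.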
The nature of test [2]: NCI Yeast Anticancer Drug Screen. Data for the mec2-1 strain (AID 157). Particulars: S. cerevisiae mec2-1 strain, at 50.0 µM, stronger effect = higher value. The essentials: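 Mutant yeast (mec2-1) grown with compound; growth inhibition relative to vehicle control reported.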
A short description of test [3]: NCI Yeast Anticancer Drug Screen. Data for the sgs1 mgt1 strain (AID 161).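 Further: 0% = growth of cultures given vehicle only.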 Particulars: S. cerevisiae sgs1 mgt1 strain, at 50.0 µM, stronger effect = higher value. Summed up:
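Yeast cells carrying a defined DNA-repair defect were exposed to test compounds. Growth inhibition was measured relative to vehicle-treated controls.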

The nature of test [4]: NCI Yeast Anticancer Drug Screen. Data for the cln2 rad14 strain (AID 165).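 Further: 0% = growth equal to vehicle treated cultures.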 Particulars: S. cerevisiae cln2 rad14 strain, at 50.0 µM, stronger effect = higher value. The essentials: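 Readout is yeast growth inhibition versus vehicle-treated controls, using a strain with cln2 and rad14 alterations exposed to compound.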
Test [5] can be described thus: NCI Yeast Anticancer Drug Screen. Data for the bub3 strain (AID 167). As to conditions: S. cerevisiae bub3 mutant strain, at 50.0 µM, stronger effect = higher value. The essentials: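 Inhibition values come from growth of compound-treated mutant yeast normalised to vehicle-treated controls.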
The nature of test [6]: NCI Yeast Anticancer Drug Screen. Data for the mlh1 rad18 strain (AID 175). Particulars: S. cerevisiae mlh1 rad18 strain growth inhibition; at 50.0 µM; stronger effect = higher value. Summed up:
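Genetically defined yeast (DNA repair-deficient) exposed to compounds; growth inhibition determined relative to vehicle.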

This is part of a sample that, as a whole, favours compounds with a hit. Of some 79,000 tested, about 15% had one in any assay. A number with no mark means an inactive call. Calls of active or inactive are those of the source. No stated cut-off is given here; in the data, active means growth inhibition above about 70%; inactive means the rest.

As for `CC(NC1=NCCO1)c1ccco1` (stereo unspecified), the growth inhibition in test [1] was 4.45%; in test [2], 9.15%; in test [3], 13.2%; in test [4], 30%; in test [5] it was 6.7%; in test [6], -75.8%.

For the molecule `C/C=N/Nc1ccc([N+](=O)[O-])cc1[N+](=O)[O-]`, the growth inhibition in test [1] was 10.5%; in test [2] it was -6.35%; in test [3], -11.8%; in test [4], -14.9%; in test [5], 3.3%; in test [6] it was 16.8%.

In the case of `Nc1nc(N)n2c(N)nnc2n1`, the growth inhibition in test [1] was -3.4%; in test [2], -19.4%; in test [3], -0.25%; in test [4], 1.5%; in test [5], 4.65%; in test [6], 13.7%.

For `O=[As](O)(c1cccc(Cl)c1)C1CCCCC1O` (stereo unspecified), the growth inhibition in test [1] is 1.05%; in test [2], -0.35%; in test [3], 5.3%; in test [4], -1.95%; in test [5] it was 25.2%; in test [6], 34.4%.

In the case of `CCCCN(CCCC)CCc1ccccc1`, the growth inhibition in test [1] was 19.6%; in test [2], 1.8%; in test [3], 8.45%; in test [4], 17.8%; in test [5] it was 30.4%; in test [6] it was 17%.

With `CCC[CH2][Sn]([Br])([CH2]CCC)[CH2]CCC`, the growth inhibition was 91.2% (active) in test [1]; 97.8% (active) in test [2]; 95.8% (active) in test [3]; 96% (active) in test [4]; 89.4% (active) in test [5]; 97.3% (active) in test [6].

On to `O=P(O)(O)C(O)c1ccccc1` (stereo unspecified), for which the growth inhibition was -20.1% in test [1]; -31.9% in test [2]; -15.4% in test [3]; -1.9% in test [4]; -19.2% in test [5]; 17.6% in test [6].

`CC(Br)([N+](=O)[O-])[N+](=O)[O-]`: the growth inhibition in test [1] is 14.6%; in test [2] it was 25.8%; in test [3], 13.9%; in test [4], 39.6%; in test [5] it was 5.4%; in test [6], 2.8%.

Regarding `CC(Cl)C(=O)OC(C)C(=O)O` (stereo unspecified), the growth inhibition was 12.1% in test [1]; 17.1% in test [2]; 12.5% in test [3]; 8% in test [4]; -2.7% in test [5]; 3.4% in test [6].

For `[CH3][Sn]([CH3])([CH3])[O]C(=O)C(O)c1ccccc1` (stereo unspecified), the growth inhibition in test [1] is 11.6%; in test [2] it was -7.7%; in test [3], 5.1%; in test [4], 9.4%; in test [5], -0.05%; in test [6], -2.3%.

On to `O=NNc1ccc(Br)cn1`, for which the growth inhibition in test [1] is -2.7%; in test [2], -6.25%; in test [3] it was 5.7%; in test [4] it was -0.85%; in test [5], -0.35%; in test [6], 4.2%.

With `COP(=O)(OC)C1(C(C)(C)C)CO1` (stereo unspecified), the growth inhibition in test [1] was -1.75%; in test [2] it was -4.9%; in test [3] it was 0.65%; in test [4] it was -23.1%; in test [5], -11.6%; in test [6], 0.5%.

For the molecule `O=[As]c1ccc(C(=O)O)cc1` (stereo unspecified), the growth inhibition in test [1] is 11.2%; in test [2], -8.75%; in test [3] it was 0.2%; in test [4] it was 19.3%; in test [5], -7.2%; in test [6] it was 23.2%.

On to `CC(=N\O)/C(C)=N/O.CC(=N\O)/C(C)=N/O.[Ni]`, for which the growth inhibition in test [1] was -5.1%; in test [2] it was 3.6%; in test [3] it was -7.35%; in test [4] it was 0.95%; in test [5], 5.4%; in test [6], -10.9%.

Take `CCCCCCC1C(=O)NC(=O)NC1=O`: the growth inhibition was -4.25% in test [1]; -15.1% in test [2]; -8% in test [3]; -7.75% in test [4]; 2.6% in test [5]; -12.3% in test [6].

On to `O=C1SCCC1NP(=O)(Oc1ccccc1)Oc1ccccc1` (stereo unspecified), for which the growth inhibition is 5.35% in test [1]; 23.1% in test [2]; -1.35% in test [3]; -10.9% in test [4]; 9.25% in test [5]; 21.9% in test [6].

With `CN1CCc2ccc(O)cc2C1`, the growth inhibition is 16.3% in test [1]; 5.6% in test [2]; 3.95% in test [3]; -7.5% in test [4]; 15.7% in test [5]; 10.6% in test [6].

On to `O=c1[nH]cc(CCl)c(=O)[nH]1`, for which the growth inhibition is 3.2% in test [1]; -17.2% in test [2]; 6.3% in test [3]; 25.9% in test [4]; 4.85% in test [5]; -0.15% in test [6].

For the molecule `COc1ccc(CC2OC3(CCCCC3)CC3CCCCN32)cc1` (stereo unspecified), the growth inhibition in test [1] was 23.2%; in test [2] it was 13.9%; in test [3] it was 11.5%; in test [4], 7.65%; in test [5], -5.6%; in test [6] it was 6%.

Turning to `C[CH2][Sn]([CH2]C)([O]C(=O)c1ccccc1F)[O]C(=O)c1ccccc1F`, the growth inhibition in test [1] was -8.75%; in test [2], 27.6%; in test [3], 4.1%; in test [4], 22.6%; in test [5], 22.8%; in test [6], 28.1%.

For the molecule `[Cr+3].[NH-]CC[NH-].[NH-]CC[NH-].[NH-]CC[NH-].[O-][Cl+3]([O-])([O-])O`, the growth inhibition in test [1] is 19.2%; in test [2], 1.2%; in test [3], 1.05%; in test [4], -5.15%; in test [5] it was 1%; in test [6], -1.8%.

The values above are taken from PubChem BioAssay (NCI).
